Most compounds without a hit are left out; they make up all but 2.2% or so of the library.
APP 5UTR inh = APP translation inhibition. SH-SY5Y APP 5'UTR-luciferase reporter, luminescence. inhibition, % at 2 µM. 190,000 compounds, 0.82% hits. AID 1285;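 active means inhibition above a set limit, derived from the sample mean plus 3 SD, cut at about 45% in these data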
BaF3 tox = parental Ba/F3 viability inhibition as JAK2V617F counter-screen. CellTiter-Glo ATP luminescence. inhibition, % at 5.6 µM. 220,000 compounds, 1.1% hits;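 active means inhibition above a per-campaign cutoff, the mean inhibition of all tested compounds plus 3 SD, cut at about 27% in these data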;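 further: 0% = DMSO wells and 100% = JAK Inhibitor I control wells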
KLF5 inh = kruppel-like factor 5 inhibition; inhibition, % at 5 µM; 290,000 compounds, 0.23% hits; DLD-1 KLF5 promoter-luciferase reporter, luminescence;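 active means inhibition above a per-plate limit of that plate's mean compound inhibition plus 3 SD, cut at about 60% in these data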;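 further: 0% = DMSO wells and 100% = LY294002 at 200 µM; higher means less KLF5 promoter-driven luciferase light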
aSyn 5UTR inh = MLPCN primary screen, SNCA 5' untranslated region; alpha-synuclein 5'UTR reporter, inhibitor activity; inhibition, % (tested at 7.5 µM); 300,000 compounds, 0.82% hits; in the data active means inhibition above about 60%;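 further: H4 neuroglioblastoma cells stably carrying SNCA 5'UTR luciferase fusion; 0% = DMSO wells and 100% = positive control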
IEC-6 tox = IEC-6 cytotoxicity, counter-screen for KLF5 inhibitors. luminescence viability. inhibition, % at 5 µM. 290,000 compounds, 0.78% hits. AID 1825; in the data active means inhibition above about 22%;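 further: 0% = plate median of test compound wells and 100% = cytotoxic reference compound wells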
Ba/F3 V617F tox = loss of viability in JAK2V617F-driven Ba/F3 cells. inhibition, % at 5.6 µM. AID 1446. Ba/F3 EpoR-JAK2V617F viability, ATP luminescence. 220,000 compounds, 1.1% hits;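 active means inhibition above the campaign mean plus 3 SD over all tested compounds, cut at about 24% in these data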;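 further: cytokine-independent growth of Ba/F3 cells driven by EpoR plus mutant JAK2; 0% = DMSO-treated cells and 100% = JAK inhibitor I control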
* = called active by the depositor; i = inactive; ? = inconclusive; nt = no result given.

SMILES	APP 5UTR inh	BaF3 tox	KLF5 inh	aSyn 5UTR inh	IEC-6 tox	Ba/F3 V617F tox
NC(N)=N/N=C/c1ccc(OCc2ccccc2)c(OCc2ccccc2)c1	nt	nt	-0.1	106.1*	1.5	nt
Cc1ncc(CO)c(/C=N/NC(=S)Nc2ccc(F)cc2)c1O	32.0	3.6	-40.8	12.8	-5.9	2.2
COc1ccc2[nH]c(C)c(CCN(Cc3cccs3)C(=S)Nc3cccc(F)c3)c2c1	-2.0	51.1*	-29.3	-18.2	-4.7	44.9*
O=C(OCc1nc2ccccc2s1)C1CCN(S(=O)(=O)c2cccs2)CC1	-29.4	96.2*	-37.0	-43.9	-1.1	1.5
Cc1nn2cc(-c3ccccc3)nc2[nH]c1=O	-3.4	-0.1	-44.2	-31.5	-7.4	-1.3
CC1=C(C)/C(=N\OS(=O)(=O)c2ccccc2)C=CC1=O	74.1*	91.1*	-36.1	-79.9	-5.3	90.6*
CCCCN(CC)Cc1c(O)ccc2c(-c3ccccc3)cc(=O)oc12	nt	29.0*	-1.6	24.6	2.7	21.7
COC(=O)c1cnn(-c2cc(Oc3ccccc3)ncn2)c1N	1.1	1.1	-8.3	-126.9	-1.6	-5.6
Cc1ccc(NC(=O)c2cccc(S(=O)(=O)N(C)C3CCCCC3)c2)nc1	nt	nt	nt	18.5	nt	nt
CC(C)(C)c1ccc(S(=O)(=O)N2CCC(NC(=O)c3ccco3)CC2)cc1	nt	nt	4.8	-2.4	6.0	nt
COc1ccc(N2CCN(C(=O)c3ccc(CNS(=O)(=O)c4cccc(OC)c4)cc3)CC2)cc1	nt	nt	-14.9	-5.8	4.3	nt
O=C(CCN1C(=O)c2ccc(Br)cc2C1=O)NC1CCCCC1	nt	nt	-31.2	6.5	-1.7	nt
COc1cccc(OC)c1C(=O)Nc1ccc(S(=O)(=O)N2CCCCC2)cc1	nt	nt	-0.1	11.3	-1.2	nt
COCCN1C(=O)C(=O)/C(=C(/O)c2ccc(S(=O)(=O)N3CCCCC3)cc2)C1c1ccc(O)c(OC)c1 (configuration not stated)	nt	nt	-18.4	-1.3	-11.8	nt
O=C(COC(=O)c1ccccc1C(=O)c1ccc(Cl)c([N+](=O)[O-])c1)NC1CC1	48.4*	-5.1	-10.1	-23.5	-6.7	-1.5
COc1ccc(CN(C(=O)c2cc3ccccc3oc2=O)C2CCS(=O)(=O)C2)cc1OC (configuration not stated)	nt	nt	-83.8	-114.8	-5.4	nt
CCCC1(c2ccccc2)NC(=O)N(CC(=O)Nc2cc(OC)cc(OC)c2)C1=O (configuration not stated)	nt	nt	-17.9	-11.7	3.9	nt
CCOc1ccc2nc3cc(NCc4ccc(OC)cc4)ccc3c(N)c2c1	nt	nt	8.3	108.6*	-2.0	nt
Nc1cc(Cl)ccc1N1CCCCCC1	-9.9	56.3*	-1.6	4.4	-2.0	41.6*
COc1cc(C(=O)N/N=C(\c2ccccc2)c2ccccn2)cc(OC)c1OC	82.0*	6.5	29.2	81.3*	10.1	5.5
Cc1sc2ncnc(N/N=C/c3ccccc3O)c2c1C	76.8*	2.2	16.9	105.8*	8.4	-5.7
COc1ccc(C(=O)NCC(c2ccco2)N2CCc3ccccc32)c(OC)c1 (configuration not stated)	nt	nt	nt	16.3	nt	nt
NS(=O)(=O)c1ccc(Oc2ccc(S(N)(=O)=O)cc2)cc1	-15.0	9.3	-44.5	7.9	-2.3	5.6
COc1ccc(-c2nsc3c(N4CCCC4)ncnc23)cc1	-156.4	3.3	-127.4	70.2*	1.9	7.4
CCC1CCCCN1S(=O)(=O)c1ccc(NC(=O)c2ccncc2)cc1 (configuration not stated)	nt	nt	-25.1	-26.7	7.0	nt
SMILES	APP 5UTR inh	BaF3 tox	KLF5 inh	aSyn 5UTR inh	IEC-6 tox	Ba/F3 V617F tox
O=C(CCl)Nc1cccc(-c2cnc3ccccc3n2)c1	nt	38.8*	-136.8	i	8.1	73.4*
COc1ccc(CNS(=O)(=O)c2csc(C(N)=O)c2)cc1OC	nt	nt	-15.4	-9.1	1.7	nt
Cc1c(Cl)c([N+](=O)[O-])nn1Cc1ccc(C(=O)Nc2ccc(Cl)cn2)o1	7.6	8.0	-24.0	-7.1	10.1	3.4
C(=C\c1ccc2ccccc2n1)/c1ccccc1	-175.5	1.6	-108.0	66.9*	5.0	0.3
O=[N+]([O-])c1ccc(N/N=C/c2ccc[nH]2)cc1	65.0*	33.1*	4.5	nt	5.7	60.2*
Cc1cccc2sc(NNC(=O)c3ccc(S(=O)(=O)N4CC(C)CC(C)C4)cc3)nc12 (configuration not stated)	15.1	13.1	15.0	81.5*	2.4	-0.7
CC(C)(C)C(=O)/C(=C\c1ccc([N+](=O)[O-])cc1)n1cncn1	92.6*	90.5*	44.9	-276.5	23.2*	96.7*
CCCn1c(N)c(N(CCOC)C(=O)c2ccc([N+](=O)[O-])cc2Cl)c(=O)[nH]c1=O	nt	nt	-26.4	-16.2	4.6	nt
COc1ccc(NC(=O)c2ccc3[nH]c(C)c(C)c3c2)cc1	nt	nt	-80.3	-101.4	0.3	nt
CCOc1cc(Br)c(CN2C(=O)NC3(CCCCCC3)C2=O)cc1OCC	nt	nt	-32.8	15.1	-10.6	nt
CCC(C)[C@H](NC(=O)NC(C)C)C(=O)O (some centres not stated)	1.1	91.8*	-14.4	16.3	1.4	2.6
Cc1[nH]n(-c2ccccc2)c(=O)c1N=Nc1ccccc1O	57.5*	13.2	7.9	?	0.5	0.2
COC(=O)c1ccc(CSc2nnc(Nc3ccccc3OC)s2)o1	-20.2	40.7*	-3.7	7.9	7.7	0.2
CCC(=O)NC(c1cccs1)c1cc([N+](=O)[O-])c2cccnc2c1O (configuration not stated)	nt	7.4	-0.5	3.7	2.7	-2.5
CCOC(=O)c1c(C)[nH]c(C)c1S(=O)(=O)NCc1ccccc1C	nt	nt	-7.9	7.7	-1.7	nt
Cc1ccc(S(=O)(=O)N2CCCCC2)cc1NC(=O)CNc1ccc(C(F)(F)F)cc1	nt	nt	nt	14.9	nt	nt
CC(=O)N1CCN(c2ccc(NC(=O)c3ccc4c(c3)OCO4)cc2)CC1	8.0	1.6	-12.7	6.3	-1.1	-2.6
CC(C)(C)c1ccccc1NC(=S)NC1CCCCC1	-22.9	40.3*	-12.7	7.1	16.2	-4.0
Cc1cccc(C(=O)O)c1NC(=O)Cc1cccc2ccccc12	nt	nt	-24.0	-3.6	-0.9	nt
Cc1cc(CNC(=O)c2ccc3c(c2)OCO3)c2ccccc2n1	27.3	3.0	20.4	4.3	6.9	-3.5
COc1cccc(/C=C/C(=O)OCC(=O)NCc2ccco2)c1	1.4	3.4	-36.8	-6.6	-10.6	-1.1
Cc1cc(NC(=O)Cc2ccccc2)c2ccccc2n1	-6.2	72.8*	-12.8	5.3	10.8	39.1*
O=C(CC1SC(N2CCCC2)=NC1=O)Nc1ccc(C(=O)N2CCN(c3cccc(Cl)c3)CC2)cc1 (configuration not stated)	nt	nt	nt	10.8	nt	nt
Cc1ccc(N(NC(=O)C(O)(c2ccccc2)c2ccccc2)C(=O)CCl)cc1	15.3	5.9	-36.3	-1.3	5.5	0.1
O=C(COc1cccc(C(F)(F)F)c1)Nc1ccc(S(=O)(=O)N2CCCCC2)cc1	nt	nt	nt	13.4	nt	nt
CNC[C@H](CC1CCCCC1)NC[C@H](Cc1ccccc1)NCCC12CC3CC(CC(C3)C1)C2	nt	nt	-8.2	125.4*	-5.8	nt
COc1ccc(C2=NOC(C(=O)NCc3ccccc3)C2)cc1 (configuration not stated)	30.1	3.1	34.6	-16.5	27.1*	3.3
COc1cccc(CC(=O)OCC(=O)N(C)CC(=O)Nc2ccc(Cl)c(C(F)(F)F)c2)c1	nt	nt	nt	-1.0	nt	nt

Source: PubChem BioAssay
